Measurements from PubChem BioAssay (EPA / NIEHS).
Records with an inconclusive call do not appear. Active and inactive are the calls of the source. How the source made its calls, unless noted: active means hit-call score of the fitted dose curve at least 0.9, where 1 is the maximum; inactive means score below 0.9.

Legend:
[1] = target: Nuclear respiratory factor 1 (Homo sapiens) (UniProt Q16656); assay: ATG_NRF1_CIS: Attagene CIS-FACTORIAL HepG2 Assay for human Nuclear Respiratory Factor 1 (NRF1) Orphan Gene (AID 2282987); settings: HepG2 NRF1 cis-element reporter, Attagene multiplex; actives raise or lower the signal
Chain of Nuclear respiratory factor 1 (Homo sapiens) (Q16656 whole entry, looked up): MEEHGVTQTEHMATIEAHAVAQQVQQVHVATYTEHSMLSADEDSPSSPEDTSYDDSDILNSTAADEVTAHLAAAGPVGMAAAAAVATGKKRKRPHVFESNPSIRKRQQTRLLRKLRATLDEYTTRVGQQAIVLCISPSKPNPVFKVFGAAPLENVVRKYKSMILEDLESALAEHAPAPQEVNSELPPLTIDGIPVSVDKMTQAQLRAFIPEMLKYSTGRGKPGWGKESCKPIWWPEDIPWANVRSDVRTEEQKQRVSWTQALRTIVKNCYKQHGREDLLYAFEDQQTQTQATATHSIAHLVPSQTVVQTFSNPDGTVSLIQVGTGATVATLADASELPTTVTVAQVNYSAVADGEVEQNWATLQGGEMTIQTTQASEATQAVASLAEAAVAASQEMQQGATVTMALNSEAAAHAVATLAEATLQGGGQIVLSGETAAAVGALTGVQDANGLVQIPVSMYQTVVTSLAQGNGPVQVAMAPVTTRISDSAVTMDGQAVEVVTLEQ
In short: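 Endogenous NRF1-driven reporter transcription in transfected HepG2 cells after 24 h treatment. Readout: RT-PCR products, 6-FAM labelled and resolved by capillary electrophoresis; changes fitted both directions relative to DMSO.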

[2] = target: Myc proto-oncogene protein (Homo sapiens) (UniProt P01106); assay: ATG_Myc_CIS: Attagene CIS-FACTORIAL HepG2 Assay for human Myelocytomatosis (Myc) Proto-Oncogene Transcription Factor (AID 2282990); settings: HepG2, Attagene cis-reporter transcription factor activity; actives raise or lower the signal
Chain of Myc proto-oncogene protein (Homo sapiens) (P01106 whole entry, looked up, the tested form may be a part): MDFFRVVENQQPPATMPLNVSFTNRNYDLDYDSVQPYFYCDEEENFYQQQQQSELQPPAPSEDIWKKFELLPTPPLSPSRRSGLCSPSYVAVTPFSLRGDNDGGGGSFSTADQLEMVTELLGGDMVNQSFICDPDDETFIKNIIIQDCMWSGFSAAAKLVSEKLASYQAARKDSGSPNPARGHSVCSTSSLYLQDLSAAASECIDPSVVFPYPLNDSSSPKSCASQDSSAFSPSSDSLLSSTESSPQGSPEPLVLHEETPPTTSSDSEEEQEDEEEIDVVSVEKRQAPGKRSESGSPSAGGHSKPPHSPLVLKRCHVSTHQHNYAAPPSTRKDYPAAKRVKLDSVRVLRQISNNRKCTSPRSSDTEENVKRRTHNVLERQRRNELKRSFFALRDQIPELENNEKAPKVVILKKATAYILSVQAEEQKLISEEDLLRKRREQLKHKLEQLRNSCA
In short: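 Read-out: fluorescent reporter mRNA fragments resolved by capillary electrophoresis after RT-PCR. Human HepG2 liver cells carried transfected cis-element reporter units and were dosed for 24 h. Gain or loss of signal fitted relative to DMSO baseline.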

[3] = ATG_NRF2_ARE_CIS: Attagene CIS-FACTORIAL HepG2 Assay for human Nuclear Factor Erythroid 2 Related Factor 2 (NFR2) response to Antioxidant Response Elements (ARE) (AID 2282992); settings: HepG2 Attagene ARE/NRF2 reporter, transcription factor activity; actives raise or lower the signal
In short: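 Endogenous transcription factor activity read out as reporter transcript levels (RT-PCR plus capillary electrophoresis, fluorescence) in transiently transfected HepG2 cells. Measured at 24 h after dosing; gain or loss of signal fitted versus DMSO.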

[4] = ATG_Oct_MLP_CIS: Attagene CIS-FACTORIAL HepG2 Assay for human Octamer-Binding Transcription Factor (Oct) (AID 2282993); settings: HepG2 Attagene cis-factorial Oct reporter, mRNA; actives raise or lower the signal
In short: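 Transient MRTU transfection of HepG2 → 24 h compound treatment → RNA isolation, reverse transcription, PCR → 6-FAM primer extension, HpaI digest → capillary electrophoresis. Activity fitted both directions against DMSO.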

[5] = target: Cellular tumor antigen p53 (Homo sapiens) (UniProt P04637); assay: ATG_p53_CIS: Attagene CIS-FACTORIAL HepG2 Assay for human p53 Transcription Factor (AID 2282994); settings: HepG2 p53 cis-element reporter, Attagene mRNA; actives raise or lower the signal
Chain of Cellular tumor antigen p53 (Homo sapiens) (P04637 whole entry, looked up): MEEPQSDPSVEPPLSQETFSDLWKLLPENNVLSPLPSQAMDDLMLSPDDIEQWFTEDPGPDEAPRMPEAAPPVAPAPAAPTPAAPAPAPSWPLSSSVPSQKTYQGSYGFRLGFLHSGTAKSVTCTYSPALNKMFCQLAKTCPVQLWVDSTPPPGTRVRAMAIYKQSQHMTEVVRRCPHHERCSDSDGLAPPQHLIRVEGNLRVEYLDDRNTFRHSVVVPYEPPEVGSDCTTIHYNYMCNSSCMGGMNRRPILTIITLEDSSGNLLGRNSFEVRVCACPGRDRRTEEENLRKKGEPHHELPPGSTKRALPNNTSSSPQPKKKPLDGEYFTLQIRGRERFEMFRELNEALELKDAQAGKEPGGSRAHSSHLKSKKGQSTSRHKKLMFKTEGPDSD
In short: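 Endogenous p53 activity read in transiently transfected HepG2 from a cis-element-driven reporter transcript after 24 h exposure. RNA reverse-transcribed, PCR-amplified, fluorescently labelled and sized by capillary electrophoresis; gain or loss fitted against DMSO baseline.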

[6] = BSK_3C_TissueFactor: BioMAP Diversity Plus: 3C Assay for Tissue Factor Biomarker Activity (AID 2282997); settings: BioMAP 3C HUVEC, tissue factor biomarker readout; actives raise or lower the signal
In short: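 In this endothelial system, HUVEC are treated for 24 h and Tissue Factor is assessed by ELISA, normalised to DMSO.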

[7] = BSK_3C_uPAR: BioMAP Diversity Plus: 3C Assay for Urokinase-type plasminogen activator receptor (uPAR) Biomarker Activity (AID 2282998); settings: BioMAP 3C HUVEC, uPAR biomarker ELISA; actives raise or lower the signal
In short: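 ELISA readout of uPAR on human vascular endothelium (umbilical vein primary cells), taken 24 h after chemical dosing. Increases and decreases are both fitted relative to DMSO vehicle.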

[8] = BSK_3C_VCAM1: BioMAP Diversity Plus: 3C Assay for Vascular cell adhesion molecule 1 (VCAM1) Biomarker Activity (AID 2282999); settings: BioMAP 3C HUVEC, VCAM1 ELISA, cytokine-stimulated; actives raise or lower the signal
In short: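 HUVEC primary cells, 24 h compound exposure; VCAM-1 by ELISA; gain/loss of signal fitted bidirectionally vs DMSO baseline.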

[9] = BSK_4H_Eotaxin3: BioMAP Diversity Plus: 4H Assay for Eotaxin 3 Biomarker Activity (AID 2283000); settings: primary human endothelial cells (HUVEC); actives raise or lower the signal
In short: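 ELISA quantitation of CCL26 (Eotaxin-3) protein from chemically dosed human vascular endothelial cells at 24 h; increases and decreases both scored relative to DMSO-treated baseline.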

[10] = target: human Peroxisome Proliferator-activated Receptor alpha (PPARa), PPARA (gene 5465) (UniProt Q07869); assay: ATG_PPARa_TRANS: Attagene TRANS-FACTORIAL HepG2 Assay for human Peroxisome Proliferator-activated Receptor alpha (PPARa) (AID 2283001; active means hit-call score of the fitted dose curve at least 0.9, where 1 is the maximum;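 on AC50: potency for gain of reporter signal over DMSO so agonist or activator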)
Chain of human Peroxisome Proliferator-activated Receptor alpha (PPARa), PPARA (gene 5465) (Q07869 whole entry, looked up): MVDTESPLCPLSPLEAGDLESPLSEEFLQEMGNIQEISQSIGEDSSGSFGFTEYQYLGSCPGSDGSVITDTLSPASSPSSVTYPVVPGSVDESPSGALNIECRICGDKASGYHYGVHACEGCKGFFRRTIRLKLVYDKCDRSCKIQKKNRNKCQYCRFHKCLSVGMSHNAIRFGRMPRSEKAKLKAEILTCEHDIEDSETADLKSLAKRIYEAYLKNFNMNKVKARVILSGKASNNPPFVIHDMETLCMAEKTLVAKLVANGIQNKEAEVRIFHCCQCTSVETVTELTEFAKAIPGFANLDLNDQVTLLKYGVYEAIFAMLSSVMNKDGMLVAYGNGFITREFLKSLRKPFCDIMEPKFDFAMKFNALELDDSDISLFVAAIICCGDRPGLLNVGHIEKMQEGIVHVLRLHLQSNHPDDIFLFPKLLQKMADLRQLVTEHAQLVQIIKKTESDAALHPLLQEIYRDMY
In short: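 HepG2, transient MRTU transfection, 24 h treatment. RT-PCR → FAM labelling → capillary electrophoresis. Fit vs DMSO, positive direction.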

[11] = target: human Peroxisome Proliferator-activated Receptor delta (PPARd), PPARD (gene 5467) (UniProt Q03181); assay: ATG_PPARd_TRANS: Attagene TRANS-FACTORIAL HepG2 Assay for human Peroxisome Proliferator-activated Receptor delta (PPARd) (AID 2283002; active means hit-call score of the fitted dose curve at least 0.9, where 1 is the maximum)
Chain of human Peroxisome Proliferator-activated Receptor delta (PPARd), PPARD (gene 5467) (Q03181 whole entry, looked up, the tested form may be a part): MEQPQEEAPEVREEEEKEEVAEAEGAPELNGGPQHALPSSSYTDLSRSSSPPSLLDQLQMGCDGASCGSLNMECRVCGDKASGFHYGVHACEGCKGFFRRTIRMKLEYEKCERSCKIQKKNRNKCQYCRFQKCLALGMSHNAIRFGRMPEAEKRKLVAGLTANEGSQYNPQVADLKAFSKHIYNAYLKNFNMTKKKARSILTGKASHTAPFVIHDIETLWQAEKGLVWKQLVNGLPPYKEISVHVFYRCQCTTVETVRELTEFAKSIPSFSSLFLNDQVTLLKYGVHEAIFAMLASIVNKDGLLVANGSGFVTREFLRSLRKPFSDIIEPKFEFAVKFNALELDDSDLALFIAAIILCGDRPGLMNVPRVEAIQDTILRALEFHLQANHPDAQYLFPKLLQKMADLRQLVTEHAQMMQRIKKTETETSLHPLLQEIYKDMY
In short: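 Read-out: reporter mRNA induction, quantified by fluorescent RT-PCR products resolved by capillary electrophoresis. Human HepG2 liver cells carried transiently transfected Gal4-UAS reporter constructs with chimeric NR-Gal4 fusions. Cells were dosed for 24 h; DMSO served as baseline.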

[12] = read-out: Intercellular Adhesion Molecule 1 (ICAM1), ICAM1 (gene 3383); assay: BSK_3C_ICAM1: BioMAP Diversity Plus: 3C Assay for Intercellular Adhesion Molecule 1 (ICAM1) Biomarker Activity (AID 2283003); settings: primary human endothelial cells (HUVEC); actives raise or lower the signal
In short: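 Chemicals are dosed onto primary human umbilical vein endothelium (3C system). After 24 h, ICAM-1 is measured by ELISA, and responses are fitted bidirectionally relative to DMSO.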

[13] = BSK_3C_Proliferation: Cell Proliferation Assessment in the BioMAP Diversity Plus: 3C Assay (AID 2283006); settings: primary human endothelial cells (HUVEC);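 on AC50: potency may reflect either rise or fall in cell number versus DMSO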
In short: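 Cells (human umbilical vein endothelial, sub-confluent) receive test chemical; after 48 h they are fixed in 10% trichloroacetic acid, stained with 0.1% SRB and read at 560 nm. Activity is referenced to DMSO, fitting increases and decreases.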

[14] = ATG_NF_kB_CIS: Attagene CIS-FACTORIAL HepG2 Assay for human Nuclear Factor Kappa B (NF-kB) (AID 2282991); settings: HepG2 Attagene cis-factorial NF-kB reporter mRNA; actives raise or lower the signal
In short: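 Readout is reporter transcript level, gain or loss versus DMSO, measured 24 h post-dose via RT-PCR, fluorescent labelling and capillary electrophoresis. Human HepG2 liver cells carried transiently transfected CIS reporter constructs reflecting endogenous factors.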

[15] = target: human Retinoic Acid Receptor beta (RARb), RARB (gene 5915) (UniProt P10826); assay: ATG_RARb_TRANS: Attagene TRANS-FACTORIAL HepG2 Assay for human Retinoic Acid Receptor beta (AID 2283004; active means hit-call score of the fitted dose curve at least 0.9, where 1 is the maximum)
Chain of human Retinoic Acid Receptor beta (RARb), RARB (gene 5915) (P10826 whole entry, looked up, the tested form may be a part): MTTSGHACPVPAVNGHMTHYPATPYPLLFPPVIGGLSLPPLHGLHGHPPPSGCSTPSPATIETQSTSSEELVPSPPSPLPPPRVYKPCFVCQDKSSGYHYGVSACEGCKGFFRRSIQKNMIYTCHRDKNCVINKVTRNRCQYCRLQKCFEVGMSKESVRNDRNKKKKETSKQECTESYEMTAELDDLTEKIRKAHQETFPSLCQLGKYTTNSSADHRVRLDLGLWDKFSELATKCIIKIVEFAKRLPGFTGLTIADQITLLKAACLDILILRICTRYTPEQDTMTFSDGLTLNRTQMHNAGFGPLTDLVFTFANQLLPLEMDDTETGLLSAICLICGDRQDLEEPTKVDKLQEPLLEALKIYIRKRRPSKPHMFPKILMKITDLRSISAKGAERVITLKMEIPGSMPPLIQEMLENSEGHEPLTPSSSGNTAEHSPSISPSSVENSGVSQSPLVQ
In short: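 Fluorescent capillary-electrophoresis detection of GAL4-UAS reporter mRNA defines the endpoint, with induction over DMSO-treated wells scored as activity. Transiently transfected human hepatoma HepG2 cells expressing exogenous NR–Gal4 proteins are exposed to test chemicals for 24 h.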

[16] = target: Retinoic acid receptor alpha (Homo sapiens) (UniProt P10276); assay: ATG_RARa_TRANS: Attagene TRANS-FACTORIAL HepG2 Assay for human Retinoic Acid Receptor alpha (RARa) (AID 2283005; active means hit-call score of the fitted dose curve at least 0.9, where 1 is the maximum)
Chain of Retinoic acid receptor alpha (Homo sapiens) (P10276 whole entry, looked up, the tested form may be a part): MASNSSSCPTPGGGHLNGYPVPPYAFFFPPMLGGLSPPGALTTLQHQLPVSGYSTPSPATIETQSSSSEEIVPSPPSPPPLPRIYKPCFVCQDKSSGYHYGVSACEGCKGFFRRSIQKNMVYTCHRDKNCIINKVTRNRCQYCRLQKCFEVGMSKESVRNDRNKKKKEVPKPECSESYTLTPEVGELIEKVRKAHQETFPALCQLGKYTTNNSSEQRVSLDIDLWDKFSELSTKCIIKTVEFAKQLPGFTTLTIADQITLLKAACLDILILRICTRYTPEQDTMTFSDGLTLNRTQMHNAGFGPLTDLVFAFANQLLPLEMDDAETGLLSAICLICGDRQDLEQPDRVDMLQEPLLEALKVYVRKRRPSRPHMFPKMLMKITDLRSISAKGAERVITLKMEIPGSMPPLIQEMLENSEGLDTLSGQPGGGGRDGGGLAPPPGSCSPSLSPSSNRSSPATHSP
In short: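 HepG2 transiently transfected with multiplex GAL4-UAS reporter units including a human RARa–GAL4 chimera; 24 h compound exposure. Reporter mRNA quantified by RT-PCR, 6-FAM labeling and capillary electrophoresis; gain of signal versus DMSO.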

[17] = target: Nuclear receptor subfamily 1 group I member 2 (Homo sapiens) (UniProt O75469); assay: ATG_PXR_TRANS: Attagene TRANS-FACTORIAL HepG2 Assay for human Pregnane X Receptor (PXR) (AID 2283008; active means hit-call score of the fitted dose curve at least 0.9, where 1 is the maximum)
Chain of Nuclear receptor subfamily 1 group I member 2 (Homo sapiens) (O75469 whole entry, looked up, the tested form may be a part): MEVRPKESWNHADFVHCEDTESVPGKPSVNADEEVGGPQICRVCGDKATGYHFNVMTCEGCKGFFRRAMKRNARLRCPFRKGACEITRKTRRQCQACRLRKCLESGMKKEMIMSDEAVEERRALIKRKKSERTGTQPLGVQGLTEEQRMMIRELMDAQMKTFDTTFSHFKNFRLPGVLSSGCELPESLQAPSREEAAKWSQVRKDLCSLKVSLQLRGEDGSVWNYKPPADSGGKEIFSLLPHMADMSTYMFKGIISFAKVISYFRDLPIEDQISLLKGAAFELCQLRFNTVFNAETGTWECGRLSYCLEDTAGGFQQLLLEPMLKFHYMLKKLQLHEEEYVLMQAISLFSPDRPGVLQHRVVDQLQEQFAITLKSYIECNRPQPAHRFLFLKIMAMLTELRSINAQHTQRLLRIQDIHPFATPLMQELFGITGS
In short: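 Transactivation by exogenous PXR–GAL4 fusion measured as reporter transcript induction after 24 h compound treatment of transfected human HepG2 cells. Read-out via RT-PCR and capillary electrophoresis of labelled fragments, fitted upward relative to DMSO.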

[18] = target: human Retinoic Acid Receptor gamma (RARg), RARG (gene 5916) (UniProt P13631); assay: ATG_RARg_TRANS: Attagene TRANS-FACTORIAL HepG2 Assay for human Retinoic Acid Receptor gamma (RARg) (AID 2283009; active means hit-call score of the fitted dose curve at least 0.9, where 1 is the maximum)
Chain of human Retinoic Acid Receptor gamma (RARg), RARG (gene 5916) (P13631 whole entry, looked up, the tested form may be a part): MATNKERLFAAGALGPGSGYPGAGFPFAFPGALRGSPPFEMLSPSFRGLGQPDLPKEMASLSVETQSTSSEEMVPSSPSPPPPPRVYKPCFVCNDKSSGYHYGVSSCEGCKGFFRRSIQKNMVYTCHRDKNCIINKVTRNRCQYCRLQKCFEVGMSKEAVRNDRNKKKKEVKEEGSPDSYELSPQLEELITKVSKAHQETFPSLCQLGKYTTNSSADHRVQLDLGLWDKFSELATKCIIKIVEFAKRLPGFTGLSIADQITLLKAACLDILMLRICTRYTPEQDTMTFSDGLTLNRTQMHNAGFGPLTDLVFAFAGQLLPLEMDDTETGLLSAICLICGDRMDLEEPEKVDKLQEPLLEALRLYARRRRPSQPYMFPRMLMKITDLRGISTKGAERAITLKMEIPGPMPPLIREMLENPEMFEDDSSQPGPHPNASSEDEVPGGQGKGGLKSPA
In short: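 TRANS format measured activity of exogenous NR-GAL4 fusion (RARg) in transfected HepG2 liver cells after 24 h dosing. Induced reporter RNA was detected by RT-PCR/capillary electrophoresis fluorescence, analysed in the positive direction against DMSO.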

[19] = target: Peroxisome proliferator-activated receptor gamma (Homo sapiens) (UniProt P37231); assay: ATG_PPARg_TRANS: Attagene TRANS-FACTORIAL HepG2 Assay for human Peroxisome Proliferator-activated Receptor-gamma (PPARg) (AID 2283007; active means hit-call score of the fitted dose curve at least 0.9, where 1 is the maximum)
Chain of Peroxisome proliferator-activated receptor gamma (Homo sapiens) (P37231 whole entry, looked up, the tested form may be a part): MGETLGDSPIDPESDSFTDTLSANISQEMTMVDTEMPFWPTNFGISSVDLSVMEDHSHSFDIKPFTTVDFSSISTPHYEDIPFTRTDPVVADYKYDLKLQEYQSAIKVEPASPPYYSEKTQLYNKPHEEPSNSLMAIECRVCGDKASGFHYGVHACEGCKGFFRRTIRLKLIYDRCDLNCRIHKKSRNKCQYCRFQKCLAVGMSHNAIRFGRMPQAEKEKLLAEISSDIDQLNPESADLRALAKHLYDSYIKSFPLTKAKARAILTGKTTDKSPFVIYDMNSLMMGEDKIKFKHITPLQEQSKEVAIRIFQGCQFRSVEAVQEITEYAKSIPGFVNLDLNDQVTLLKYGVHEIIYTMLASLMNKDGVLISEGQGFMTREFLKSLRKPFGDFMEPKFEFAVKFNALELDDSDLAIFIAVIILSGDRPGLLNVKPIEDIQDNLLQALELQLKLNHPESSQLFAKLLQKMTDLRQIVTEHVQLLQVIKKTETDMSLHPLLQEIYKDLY
In short: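 After 24 h of chemical exposure, transfected HepG2 cells carrying PPARγ-Gal4 chimera reporter constructs are lysed for RNA. Reporter transcripts are measured by RT-PCR and capillary electrophoresis with fluorescent labelling, and gain of signal is fitted versus DMSO.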

Measured: AC50

CC(=O)C(C)=CC1C(C)=CCCC1(C)C (stereo unspecified)
inactive: [1] | [2] | [3] | [4] | [5] | [6] | [7] | [8] | [9] | [10] | [11] | [12] | [13]

CCCCCCC(=O)OCC
active: [17] 57.3 µM
inactive: [1] | [2] | [14] | [3] | [4] | [5] | [6] | [7] | [8] | [9] | [11] | [12] | [15] | [16] | [13] | [18]

COc1cc(-c2nc(NC(=O)c3cc4cc(C)cc(C)c4n3CC(=O)O)sc2CCC2CCCCC2)c(OC)cc1Cl
active: [14] 26.7 µM | [3] 3.45 µM | [4] 5.48 µM | [6] 2.98 µM | [7] 2.92 µM | [8] 4.86 µM | [9] 3.77 µM | [12] 5.54 µM | [13] 3.78 µM
inactive: [1] | [2] | [5] | [10] | [19] | [17]

Cc1cccc(Nc2cc(Cl)nc(SCC(=O)O)n2)c1C
active: [17] 21 µM
inactive: [1] | [2] | [14] | [3] | [4] | [5] | [6] | [7] | [8] | [9] | [12] | [15] | [13]

CCCCCCCCCCO
inactive: [1] | [2] | [5] | [6] | [7] | [8] | [9] | [12] | [15] | [18]
active: [14] 144 µM | [3] 158 µM | [4] 173 µM | [10] 128 µM | [13] 33 µM | [19] 41.1 µM

Cc1cc(=O)[nH]c(=S)[nH]1
inactive: [1] | [2] | [14] | [3] | [4] | [5] | [6] | [7] | [8] | [9] | [11] | [12] | [13]

O=C(OCCCCCOC(=O)c1ccccc1)c1ccccc1
active: [13] 29.7 µM
inactive: [1] | [2] | [14] | [3] | [4] | [5] | [6] | [7] | [8] | [9] | [11] | [12] | [16] | [19] | [17]

Cc1ccc(Cl)cc1
inactive: [1] | [2] | [3] | [4] | [5] | [6] | [7] | [8] | [9] | [11] | [12] | [13] | [19] | [17]

CC(CO)OC(C)CO (stereo unspecified) (tested in a mixture with another compound)
inactive: [1] | [2] | [14] | [3] | [4] | [5] | [6] | [7] | [8] | [9] | [10] | [12] | [13] | [17]

C[Si]1(C)O[Si](C)(C)O[Si](C)(C)O[Si](C)(C)O1
inactive: [1] | [2] | [14] | [3] | [4] | [5] | [6] | [7] | [8] | [9] | [11] | [12] | [13] | [19] | [17]

O=c1c(O)c(-c2ccc(O)c(O)c2)oc2cc(O)cc(O)c12
active: [3] 27 µM | [5] 65.6 µM | [6] 15.6 µM | [7] 13.7 µM | [8] 32 µM | [9] 24.4 µM | [13] 26.8 µM
inactive: [1] | [2] | [14] | [4] | [10] | [12] | [19] | [18]

NC(=O)Cn1c(=O)cc(CCN2CCN(c3nccc4sccc34)CC2)c2ccc(F)cc21
inactive: [1] | [2] | [14] | [4] | [5] | [6] | [7] | [8] | [9] | [11] | [12] | [19] | [17]
active: [3] 54.3 µM | [13] 0.148 µM

CCOC(=O)C(C)(C)Oc1ccc(Cl)cc1
inactive: [1] | [2] | [14] | [3] | [4] | [5] | [6] | [7] | [8] | [9] | [12] | [13] | [19]
active: [10] 37.2 µM
